Experimental data from PubChem BioAssay.
Active and inactive are the calls of the source.

Assays:
[1] = E. coli DRC41 culture turbidity changes, primary screen, E. coli filamentation inducer project, strain DRC41, OD650, 48 h (AID 1152);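 further: E. coli MC1000 strain DRC41 lacking acrAB efflux pump and sulA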; settings: E. coli DRC41 (acrAB sulA), higher = more signal, called active from +8 up or from −8 down
[2] = small-molecule binders of probe aLefty1, primary screen, biochemical, small-molecule microarray, 635/667 nm fluorescence (AID 1153); settings: higher = more signal;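 further: score merges spot fluorescence with signal-to-noise ratio from the scanned slide images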
[3] = PSAC antagonists in infected red cells, primary screen, cell-based, P. falciparum Indochina, OD700, 1 h (AID 1154); settings: P. falciparum Indochina infected RBC osmotic lysis, higher = more signal, called active from +8 up or from −8 down
[4] = PSAC antagonists in infected red cells, primary screen, cell-based, P. falciparum Indochina, OD700, 2 h (AID 1155);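 further: lysis reports solute entry through the parasite surface anion channel PSAC; channel blockers reduce lysis of infected cells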; settings: P. falciparum Indochina infected erythrocytes, osmotic lysis OD700; higher = more signal, called active from +8 up or from −8 down
[5] = osmotic lysis modulators in infected erythrocytes, primary screen, PSAC antagonist project, cell-based, P. falciparum Indochina, OD700, 3 h (AID 1156); settings: higher = more signal, called active from +8 up or from −8 down
[6] = PSAC antagonists in infected red cells, primary screen, cell-based, P. falciparum Indochina, OD700, 18 h (AID 1157); settings: P. falciparum Indochina infected erythrocytes, osmotic lysis OD700, 18 h; higher = more signal, called active from +8 up or from −8 down
[7] = modulators of S6 phosphorylation in cells, primary screen, cell-based, A549, cytoblot, luminescence, serum-stimulated (AID 1158); settings: A549 phospho-S6 cytoblot, 5 h, higher = more signal;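 further: serum-stimulated A549 lung adenocarcinoma cells; signal is phosphorylated S6 detected by cytoblot immunostaining with HRP secondary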
[8] = target: NADPH oxidase 2 (Homo sapiens) (UniProt P04839); assay: NOX2-dependent H2O2 signal modulators, primary screen, NOX inhibitor project, cell-based, HEK293-NOX2, PMA-stimulated, Amplex Red fluorescence (AID 1159); settings: 45 min, higher = more signal, called active from +8 up or from −8 down; further: test concentration not given here
Chain of NADPH oxidase 2 (Homo sapiens) (P04839 whole entry, looked up): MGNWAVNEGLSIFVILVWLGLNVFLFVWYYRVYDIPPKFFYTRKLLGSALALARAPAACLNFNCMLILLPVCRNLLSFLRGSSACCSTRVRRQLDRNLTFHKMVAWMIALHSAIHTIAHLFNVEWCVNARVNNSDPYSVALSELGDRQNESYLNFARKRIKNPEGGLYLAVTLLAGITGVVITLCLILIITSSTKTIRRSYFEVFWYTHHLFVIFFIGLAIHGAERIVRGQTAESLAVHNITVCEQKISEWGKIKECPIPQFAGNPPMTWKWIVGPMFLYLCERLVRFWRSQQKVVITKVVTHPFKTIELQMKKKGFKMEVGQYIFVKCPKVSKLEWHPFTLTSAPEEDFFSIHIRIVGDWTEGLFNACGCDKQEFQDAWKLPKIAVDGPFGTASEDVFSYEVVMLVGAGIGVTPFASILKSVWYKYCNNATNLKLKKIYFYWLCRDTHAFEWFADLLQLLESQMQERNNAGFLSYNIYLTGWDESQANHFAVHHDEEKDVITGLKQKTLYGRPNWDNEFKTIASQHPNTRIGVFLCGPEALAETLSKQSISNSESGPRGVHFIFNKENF

[9] = target: NADPH oxidase 4 (Homo sapiens) (UniProt Q9NPH5); assay: NOX4-dependent H2O2 signal modulators, primary screen, NOX inhibitor project, cell-based, HEK293-NOX4, tetracycline-induced, Amplex Red fluorescence (AID 1160); settings: 45 min, higher = more signal, called active from +8 up or from −8 down
Chain of NADPH oxidase 4 (Homo sapiens) (Q9NPH5 whole entry, looked up): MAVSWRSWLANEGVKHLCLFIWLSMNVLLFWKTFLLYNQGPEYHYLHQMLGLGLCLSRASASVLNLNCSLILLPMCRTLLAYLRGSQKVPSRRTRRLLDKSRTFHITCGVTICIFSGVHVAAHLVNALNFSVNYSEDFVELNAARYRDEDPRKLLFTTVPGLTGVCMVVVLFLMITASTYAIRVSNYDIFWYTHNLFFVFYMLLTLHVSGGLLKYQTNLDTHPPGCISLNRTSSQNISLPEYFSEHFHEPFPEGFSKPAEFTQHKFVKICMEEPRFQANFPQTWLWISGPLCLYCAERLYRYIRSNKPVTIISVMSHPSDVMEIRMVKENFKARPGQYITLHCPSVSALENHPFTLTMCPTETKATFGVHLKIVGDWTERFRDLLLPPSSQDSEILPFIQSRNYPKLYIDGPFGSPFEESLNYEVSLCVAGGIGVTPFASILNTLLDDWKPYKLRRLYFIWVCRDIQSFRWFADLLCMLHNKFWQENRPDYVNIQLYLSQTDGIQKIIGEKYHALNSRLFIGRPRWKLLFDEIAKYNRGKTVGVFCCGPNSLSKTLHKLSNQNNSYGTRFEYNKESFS

[10] = target: NADPH oxidase 5 (Homo sapiens) (UniProt Q96PH1); assay: NOX5-dependent H2O2 signal modulators, primary screen, NOX inhibitor project, cell-based, HEK293-NOX5, Amplex Red fluorescence (AID 1161); settings: HEK293-NOX5, ionomycin, 45 min, higher = more signal
Chain of NADPH oxidase 5 (Homo sapiens) (Q96PH1 whole entry, looked up): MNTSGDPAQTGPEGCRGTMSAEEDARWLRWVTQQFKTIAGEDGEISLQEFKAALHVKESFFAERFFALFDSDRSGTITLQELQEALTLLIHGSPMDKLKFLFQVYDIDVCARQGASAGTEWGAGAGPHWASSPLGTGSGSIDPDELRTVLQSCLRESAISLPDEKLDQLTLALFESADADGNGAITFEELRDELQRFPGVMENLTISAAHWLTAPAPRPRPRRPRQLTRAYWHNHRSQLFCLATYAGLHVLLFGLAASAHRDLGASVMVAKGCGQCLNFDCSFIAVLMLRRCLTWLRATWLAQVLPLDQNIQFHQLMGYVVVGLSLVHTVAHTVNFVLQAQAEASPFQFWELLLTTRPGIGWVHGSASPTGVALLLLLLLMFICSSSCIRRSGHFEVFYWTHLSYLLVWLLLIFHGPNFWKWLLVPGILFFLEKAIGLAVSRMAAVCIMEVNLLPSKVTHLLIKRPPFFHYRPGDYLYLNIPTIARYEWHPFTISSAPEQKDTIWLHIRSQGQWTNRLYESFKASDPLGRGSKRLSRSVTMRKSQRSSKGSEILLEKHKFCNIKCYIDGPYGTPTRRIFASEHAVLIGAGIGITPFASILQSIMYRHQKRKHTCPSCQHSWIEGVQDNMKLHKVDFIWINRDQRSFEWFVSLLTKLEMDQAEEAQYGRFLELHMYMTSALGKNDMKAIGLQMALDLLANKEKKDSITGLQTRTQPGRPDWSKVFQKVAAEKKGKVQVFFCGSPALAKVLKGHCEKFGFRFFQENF

[11] = A549 cell viability effects, profiling panel, calcein-AM fluorescence, 48 h, basal (AID 1162); settings: higher = more signal; further: test concentration not given here
[12] = adipocyte viability effects, profiling panel, cell-based, 3T3-L1 adipocytes, calcein-AM fluorescence, 48 h, basal (AID 1163); settings: 3T3-L1 adipocytes viability, higher = more signal; further: test concentration not given here
[13] = HepG2 cell viability effects, profiling panel, calcein-AM fluorescence, 48 h, basal (AID 1164); settings: higher = more signal; further: test concentration not given here
[14] = MM1S cell viability effects, profiling panel, calcein-AM fluorescence, 48 h, basal (AID 1165); settings: higher = more signal;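 further: viability of MM1S multiple myeloma cells under basal unstimulated conditions; test concentration not given here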
[15] = basal RPMI8226 viability, no added stimulus, profiling panel, cell-based, calcein-AM fluorescence, 48 h, PK04 Diversity Set (AID 1166); settings: RPMI8226 myeloma viability, higher = more signal;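 further: cells grown under basal conditions without added stimulus; test concentration not given here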
[16] = basal HepG2 mitochondrial membrane potential changes, profiling panel, cell-based, JC-1 fluorescence, 24 h, 100 nL compound (AID 1167); settings: higher = more signal; further: test concentration not given here
[17] = basal 3T3-L1 adipocyte mitochondrial potential changes, profiling panel, cell-based, JC-1 fluorescence, 3T3-L1 adipocytes, 24 h, 100 nL compound (AID 1168); settings: JC-1 mitochondrial fluorescence, higher = more signal, called active from +8 up or from −8 down; further: test concentration not given here
[18] = basal RPMI8226 mitochondrial membrane potential changes, profiling panel, cell-based, JC-1 fluorescence, 24 h, 100 nL compound (AID 1169); settings: RPMI8226 myeloma, JC-1 mitochondrial potential fluorescence, higher = more signal; further: test concentration not given here
[19] = basal MM1S mitochondrial membrane potential changes, profiling panel, cell-based, JC-1 fluorescence, 24 h, 100 nL compound (AID 1170); settings: higher = more signal; further: test concentration not given here
[20] = A549 lung cancer cell viability effects, profiling panel, resazurin fluorescence, 24 h, PK04 Diversity Set (AID 1171); settings: higher = more signal, called active from +8 up or from −8 down; further: test concentration not given here

CCOC(=O)C[C@H]1[C@H](OC(=O)c2ccc(-c3ccccc3)cc2)[C@@H](NC(=O)c2ccccc2)c2cc(OCCCO)ccc2N1C(=O)c1ccc2ccccc2n1
z-score [1]: -0.734 (inactive) | composite z-score [2]: 0.119 | z-score [3]: 2.19 (inactive) | z-score [4]: -0.0981 (inactive) | z-score [5]: -0.735 (inactive) | z-score [6]: -0.11 (inactive) | z-score [7]: -0.488 | z-score [8]: 0.0548 (inactive) | z-score [9]: 1.41 (inactive) | z-score [10]: 1.81 | z-score [11]: -0.208 | z-score [12]: -0.0559 | z-score [13]: 0.261 | z-score [14]: -0.936 | z-score [15]: -0.617 | z-score [16]: 0.0102 | z-score [17]: -0.811 (inactive) | z-score [18]: 0.939 | z-score [19]: -0.386 | z-score [20]: -0.264 (inactive)

CC(C)OC(=O)C=C1C[C@@H](c2cccc(Cl)c2)O[C@@H](c2cccc(Cl)c2)O1
z-score [1]: -0.411 (inactive) | composite z-score [2]: 0.165 | z-score [3]: 0.915 (inactive) | z-score [4]: 0.584 (inactive) | z-score [5]: -0.159 (inactive) | z-score [6]: 0.61 (inactive) | z-score [7]: -0.0581 | z-score [8]: 0.215 (inactive) | z-score [9]: -0.914 (inactive) | z-score [10]: -0.0406 | z-score [11]: -1.2 | z-score [12]: -0.0201 | z-score [13]: -0.822 | z-score [14]: -1.97 | z-score [15]: -0.66 | z-score [16]: -0.46 | z-score [17]: 0.843 (inactive) | z-score [18]: 0.0432 | z-score [19]: -1.51 | z-score [20]: 0.146 (inactive)

CCCCC(O)C1C=CC2C(=O)N(C)C(=O)C2N1N1CCCCC1 (stereo not given)
z-score [1]: -1.43 (inactive) | composite z-score [2]: 0.384 | z-score [3]: 0.537 (inactive) | z-score [4]: 0.917 (inactive) | z-score [5]: 0.155 (inactive) | z-score [6]: 1.47 (inactive) | z-score [7]: -0.751 | z-score [8]: -0.353 (inactive) | z-score [9]: 0.133 (inactive) | z-score [10]: -1.03 | z-score [11]: -1.19 | z-score [12]: -0.579 | z-score [13]: -0.267 | z-score [14]: -0.73 | z-score [15]: -0.173 | z-score [16]: -1.59 | z-score [17]: -0.686 (inactive) | z-score [18]: 0.135 | z-score [19]: -0.026 | z-score [20]: -0.377 (inactive)

COC(=O)[C@@]1(Cc2ccc(F)cc2)[C@H]2c3cc(C(=O)N(C)C)n(Cc4cc(C)n(C)n4)c3C[C@H]2CN1C(=O)c1ccccc1
z-score [1]: -1.48 (inactive) | composite z-score [2]: 0.0576 | z-score [3]: 0.797 (inactive) | z-score [4]: 0.364 (inactive) | z-score [5]: 0.0419 (inactive) | z-score [6]: 0.495 (inactive) | z-score [7]: -0.438 | z-score [8]: 0.743 (inactive) | z-score [9]: -0.354 (inactive) | z-score [10]: -0.329 | z-score [11]: -0.492 | z-score [12]: -0.202 | z-score [13]: -0.395 | z-score [14]: -0.9 | z-score [15]: -0.528 | z-score [16]: 0.635 | z-score [17]: -1.01 (inactive) | z-score [18]: -0.12 | z-score [19]: 0.203 | z-score [20]: -0.759 (inactive)

CCC(CC)C(O)C1C=CC2C(=O)N(c3ccccc3)C(=O)C2N1Nc1ccccc1 (stereo not given)
z-score [1]: 0.878 (inactive) | composite z-score [2]: 0.947 | z-score [3]: 4.73 (inactive) | z-score [4]: 0.696 (inactive) | z-score [5]: 0.301 (inactive) | z-score [6]: 0.95 (inactive) | z-score [7]: -0.709 | z-score [8]: -0.588 (inactive) | z-score [9]: -3.29 (inactive) | z-score [10]: -3.4 | z-score [11]: 0.857 | z-score [12]: -1.31 | z-score [13]: 1.72 | z-score [14]: -0.127 | z-score [15]: -0.092 | z-score [16]: -1.48 | z-score [17]: -2.32 (inactive) | z-score [18]: 0.0116 | z-score [19]: -0.403 | z-score [20]: 0.328 (inactive)

COc1ccc([Si](C)(C)[C@@H]2[C@@H](CCn3cc([C@H](O)c4ccccc4)nn3)O[C@]3(C(=O)N(Cc4cccc(N5CCC5=O)c4)c4ccccc43)[C@H]2C)cc1
z-score [1]: -0.811 (inactive) | composite z-score [2]: -0.144 | z-score [3]: 10.4 (active) | z-score [4]: 2.06 (inactive) | z-score [5]: 0.538 (inactive) | z-score [6]: 0.989 (inactive) | z-score [7]: 0.135 | z-score [8]: 0.702 (inactive) | z-score [9]: 1.4 (inactive) | z-score [10]: 2.32 | z-score [11]: 0.208 | z-score [12]: 0.745 | z-score [13]: -0.924 | z-score [14]: -0.6 | z-score [15]: -0.984 | z-score [16]: -0.262 | z-score [17]: 1.15 (inactive) | z-score [18]: -0.735 | z-score [19]: -0.487 | z-score [20]: 0.0773 (inactive)

CO[C@H]1O[C@H](CO)[C@@H](OC(=O)Nc2ccccc2)[C@@H]2OC(=O)[C@@H](Cc3ccc4ccccc4c3)C/C=C/C[C@H](Cc3ccc4ccccc4c3)C(=O)O[C@@H]12
z-score [1]: 2.85 (inactive) | composite z-score [2]: 0.0167 | z-score [3]: 2.71 (inactive) | z-score [4]: -0.0552 (inactive) | z-score [5]: -1.94 (inactive) | z-score [6]: -1.83 (inactive) | z-score [7]: 0.77 | z-score [8]: 0.829 (inactive) | z-score [9]: 0.884 (inactive) | z-score [10]: -0.542 | z-score [11]: 0.72 | z-score [12]: 0.397 | z-score [13]: 0.705 | z-score [14]: -0.268 | z-score [15]: 0.575 | z-score [16]: -1 | z-score [17]: 0.688 (inactive) | z-score [18]: -0.381 | z-score [19]: -0.135 | z-score [20]: -2.52 (inactive)

C[N+](C)(C)CCCCCCNC(=O)[C@H]1C[C@H]2C(=O)N[C@@H](Cc3ccccc3)C(=O)N2[C@H]1c1cccc(OCCO)c1
z-score [1]: 0.123 (inactive) | composite z-score [2]: 0.222 | z-score [3]: 10.3 (active) | z-score [4]: 1.48 (inactive) | z-score [5]: -1.42 (inactive) | z-score [6]: 0.719 (inactive) | z-score [7]: -0.62 | z-score [8]: 1.78 (inactive) | z-score [9]: 0.576 (inactive) | z-score [10]: 1.13 | z-score [11]: -0.344 | z-score [12]: -1.04 | z-score [13]: -0.695 | z-score [14]: 0.245 | z-score [15]: 0.517 | z-score [16]: -1.25 | z-score [17]: -0.371 (inactive) | z-score [18]: -0.186 | z-score [19]: -0.545 | z-score [20]: 0.568 (inactive)

CO[C@H]1O[C@H](CO)[C@@H](OC(=O)Nc2cccc(F)c2)[C@H](OC(=O)Nc2ccccc2)[C@H]1OC(=O)Nc1ccccc1
z-score [1]: -0.198 (inactive) | composite z-score [2]: 0.435 | z-score [3]: 4.41 (inactive) | z-score [4]: 1.13 (inactive) | z-score [5]: -0.711 (inactive) | z-score [6]: 0.986 (inactive) | z-score [7]: 0.627 | z-score [8]: -6.46 (inactive) | z-score [9]: -1.09 (inactive) | z-score [10]: -2.13 | z-score [11]: -2.2 | z-score [12]: 1.33 | z-score [13]: -2.94 | z-score [14]: -1.53 | z-score [15]: -4.26 | z-score [16]: -0.389 | z-score [17]: 0.518 (inactive) | z-score [18]: -1.33 | z-score [19]: -0.561 | z-score [20]: -3.72 (inactive)
